Laboratory results published in ChEMBL document CHEMBL4513216, “Probing the Open Global Health Chemical Diversity Library for Multistage-Active Starting Points for Next-Generation Antimalarials” (ACS Infect Dis, 2020).
Screen size: about 69,000 compounds; about 8,600 (12%) showed an effect of 50% or more. The full list was thinned out, with strong results kept by preference.

Each compound was assayed on Plasmodium berghei (assay: Screen against P. berghei liver stage (PbLuc), transformed with Luciferase, at 10uM). Conditions: tested at 10 uM.
Type: functional, HepG2

| SMILES | INHIBITION |
| --- | --- |
| CCCN1CCC(Cc2noc(-c3ncccc3C)n2)CC1 | 12.9% |
| COc1ccccc1C(=O)N1CCC(O)(c2cccc(C)c2C)CC1 | 24.2% |
| CN(C(=O)c1cc(Cl)c[nH]1)C1CCN(c2ccccn2)CC1 | 50.4% |
| CN(C)C(=O)C1CN(Cc2ccccn2)CCN(S(C)(=O)=O)C1 (stereo not given) | 89.3% |
| COc1cccc(CN(C)C(=O)CN2CCN(c3nccs3)CC2)c1 | 60.4% |
| c1cnc(NCc2cncc3c2CCN(Cc2ccoc2)C3)nc1 | 19.4% |
| CC(O)CN1CCN(C(=O)c2ccn(-c3ccccc3Cl)n2)CC1 (stereo not given) | -12.2% |
| CCCC(C(=O)NCCc1nc(C)cs1)N(C)C (stereo not given) | 26% |
| O=C(c1cccs1)N1CC[C@H]2C[C@@H](c3nnc(C4CC4)o3)O[C@@H]2C1 | 26.7% |
| Cc1n[nH]cc1CNCC1(c2ccc3c(c2)OCO3)CCOCC1 | -21.4% |
| N#Cc1ccc(S(=O)(=O)N2CSCC2C(=O)NCC(F)(F)F)cc1 (stereo not given) | -13.5% |
| N#Cc1cccc(N2CC3(CCN(C(=O)c4cccnc4)C3)CC2=O)c1 (stereo not given) | 19.9% |
| O=C([C@H]1C[C@H]2OCC[C@H]2N(Cc2ccccn2)C1)N1CCCCO1 | 5.44% |
| Cc1cccc(CN2C(=O)CCC23CCN(C(=O)N2CCCC2)CC3)n1 | 18.6% |
| CS(=O)(=O)NCC1CCCN(C(=O)Nc2cccc3ccccc23)C1 (stereo not given) | -31.3% |
| Cc1ccnn1CCCNC(=O)C1CCN(S(C)(=O)=O)CC1 | 77.7% |
| NCCn1cc(C(=O)N2CCNC(=O)C2c2cccc(F)c2)nn1 (stereo not given) | -13.8% |
| Cc1nc(CNC(=O)Nc2cc(F)ccc2N2CCN(C)CC2)no1 | 52.7% |
| CNC(=O)CN1CC[C@H]2CN(C(=O)c3ccccc3F)C[C@H]2C1 | 19.4% |
| N#Cc1ccc(OCCN2CCc3cncnc3C2)cc1 | 9.54% |
| CN1CCOCC2(CCCN(C(=O)c3ccccc3F)C2)C1 (stereo not given) | 34.6% |
| O=C(CCc1ccsc1)NCC1CCN(C2CC2)C1 (stereo not given) | 22.8% |
| Cc1nn(CC(=O)Nc2ccon2)cc1Br | 20.1% |
| O=C(c1cc(C2CC2)n[nH]1)N1C[C@H]2CC[C@](O)(c3ccccc3F)[C@H]2C1 | -16.56% |

| SMILES | INHIBITION |
| --- | --- |
| O=C(c1ccccc1)N1CC[C@H]2C[C@H](c3nnc(C4CC4)o3)O[C@@H]2C1 | 38.5% |
| O=c1c(NCCOCCO)c(N2CCN(c3ccccc3)CC2)c1=O | 6.34% |
| CCc1ccc(NS(=O)(=O)c2cc3c(c(C(=O)O)c2)OCCO3)cc1 | 9.14% |
| O=C1CCCN1C1CCCN(CCOc2ccc(F)cc2)C1 (stereo not given) | 31.2% |
| CC(NC(=O)NCCNc1ccccn1)c1cccs1 (stereo not given) | 19.6% |
| Cc1noc(C)c1CC(=O)NCCc1cccs1 | -26.9% |
| CCc1nnc(C(C)N(C)Cc2c(C)nn(-c3ccccc3)c2C)o1 (stereo not given) | -77.1% |
| CN(Cc1ccncc1)C1CC2(CCN(Cc3ccccn3)CC2)C1 | 28.7% |
| Cc1ccc(CN2CCC[C@]3(C(=O)O)CN(CC4CC4)C[C@@H]3C2)s1 | -27.6% |
| O=C(CN1CCSC(c2ccccc2)C1)NCc1ccccn1 (stereo not given) | 31.9% |
| O[C@@H]1CN(c2cnc3ccccc3n2)CC[C@H]1c1ccc2c(c1)OCO2 | 60.1% |
| Cc1cc(Cc2ccccc2F)cc(C2CCCNC2)n1 (stereo not given) | 36.9% |
| COc1ccc(-n2ccc(C(=O)NCCN3CCCCCC3)n2)cc1 | 51.1% |
| CN(C)c1ccc(-c2cc(=O)n3c(n2)CCCCC3)cc1 | 35.1% |
| CC(=O)N1CCC(c2n[nH]c3nccnc23)CC1 | 8.53% |
| Cc1noc(C)c1-c1nc(C2CCCNC2)ccc1CO (stereo not given) | -15.3% |
| c1csc(CN2C[C@H](OCC3CCOCC3)[C@H]3COC[C@H]32)n1 | 26.5% |
| Cc1csc([C@H]2C[C@@H]3CCN(Cc4cnn(C)c4)C[C@H]3O2)n1 | -63.5% |
| Fc1cc(Cl)cnc1N1CCCC(c2nccn2Cc2ccncc2)C1 (stereo not given) | 31.4% |
| O=C(NCc1ccc2c(c1)OCO2)c1ccc(N2CCCCCC2)nc1 | -4.99% |
| CCc1ccc(C2COCCN2C(=O)Nc2ccc(C(N)=O)c(Cl)c2)o1 (stereo not given) | 78.3% |
| N#CC1(C(=O)N2CCOC(c3ccc(F)cc3)C2)CCCC1 (stereo not given) | 54.2% |
| COc1ccccc1CNC(=O)COc1c(C)n(C)ccc1=O | 53.6% |
| OCCOCCNCC1(c2ccc(F)cc2)CCOC1 (stereo not given) | 31.6% |

| SMILES | INHIBITION |
| --- | --- |
| Cc1ccsc1CN1CCc2nc3ccsc3c(=O)n2CC1 | 35.2% |
| Cc1ccccc1CS(=O)(=O)Cc1nc(C2CC2)no1 | 9.16% |
| CCOCCN(CCOCC)c1nc(C)nc2sccc12 | 69.7% |
| c1ccc2c(c1)CC(N1CCCC(NCc3cccc4nonc34)C1)C2 (stereo not given) | 41.5% |
| CS(=O)(=O)NCc1cnc2n1CCN(Cc1ccccn1)CC2 | 41.2% |
| CSc1cccc(CN(C)C(=O)c2cccc(C3CCCNC3)c2)c1 (stereo not given) | 60.4% |
| CN(C)CCN1CCOCC2(CCCN(C(=O)c3ccoc3)C2)C1 (stereo not given) | 30.3% |
| Cc1cnc(N2CCN(C(C)C(N)=O)CC2)nc1 (stereo not given) | 19% |
| CN1CCCC1c1nnc2n1CCN(S(=O)(=O)c1ccccc1Cl)CC2 (stereo not given) | -12.252% |
| Cc1ccc(C)c(CN2CCOC(c3noc(C)n3)C2)c1 (stereo not given) | 8.53% |
| CC(Cn1cncn1)NC(=O)c1cn(Cc2ccccc2F)nn1 (stereo not given) | 68.8% |
| Cc1cc(NC(=O)N2CCCC2C(C)(C)O)c2ncccc2c1 (stereo not given) | 35.4% |
| CC(C)CC(=O)N1CCN(Cc2cc(-c3ccncc3)nn2C)CC1 | -23.8% |
| COCCc1noc(Cn2c(=O)[nH]c3ccccc32)n1 | -16.5% |
| COCCn1cnnc1CNc1cc(C)nc2c(C)c(C)nn12 | 15.5% |
| Cc1ccc(O)c(CNCC(C)c2nc3ccccc3o2)n1 (stereo not given) | 43.1% |
| Cc1cc2[nH]c(=O)c(=O)[nH]c2cc1S(=O)(=O)NC1CCC(C)CC1 (stereo not given) | 23% |
| Cn1ccc(C(=O)Nc2nccn2Cc2ccccc2Cl)cc1=O | 9.91% |
| CN(C)Cc1nn(C)c2c1CN(C(=O)c1ccc[nH]1)C2 | -4.02% |
| c1cncc(C[C@H]2[C@H](N3CCOCC3)CCN2Cc2cccs2)c1 | -7.24% |
| Cn1cc(CN2CCCC3(CCN(C(=O)c4ccccn4)C3)C2)cn1 (stereo not given) | 11.3% |
| COc1ccc(-c2cc3nc(CCNC(=O)CN(C)C)nn3cn2)cc1 | 19.4% |
| CN(C)C(=O)N1CC2(CCN(S(=O)(=O)C3CC3)CC2)c2ccccc21 | 38.2% |
| COc1c(C2CCCN2C(=O)c2cscn2)c(C)nn1C (stereo not given) | 38.8% |

| SMILES | INHIBITION |
| --- | --- |
| CC(C)NC(=O)[C@H]1C[C@@H]2[C@@H](C1)OCCN2Cc1ccco1 | 7.24% |
| Cc1nc(C)c(CC(=O)N2C[C@@H]3CC[C@H]2CN(c2cnccn2)C3)s1 | -102% |
| COCC(=O)NC1CC2(CCN(CCN(C)C)CC2)c2ccccc21 (stereo not given) | 53.9% |
| c1cncc(OC2CCN(CCn3cc4ccccc4n3)CC2)c1 | 50.8% |
| O=C(NCc1ccccn1)[C@H]1COC[C@H]2CN(Cc3ccoc3)C[C@H]21 | 31.8% |
| CC1c2ncc(CN3CCN(C)CC3)n2CCN1Cc1ccsc1 (stereo not given) | 27.3% |
| CSCCC(=O)N1CCCC1c1nnc2n1CCCCC2 (stereo not given) | 54.3% |
| CCn1cc(S(=O)(=O)N2CCN(S(=O)(=O)c3ccc(Br)s3)CC2)cn1 | 41% |
| O=C([C@H]1C[C@H]2OCC[C@H]2N(CCc2ccccc2)C1)N1CCCO1 | 43.9% |
| Cc1nc(Nc2nncs2)cc(C2CCCN2)n1 (stereo not given) | -8.275% |
| CC(C)(C)N1CC(C(=O)NCc2cn3cccnc3n2)CC1=O (stereo not given) | 53.9% |
| O=C(CC1CC1)N1CC[C@@H]2[C@H](CC1)N(Cc1cccnc1)CCS2(=O)=O | -35% |
| CC(C)=CCN1CCC2(CC1)c1ccccc1[C@@H](N1CCSCC1)[C@@H]2O | 56.5% |
| O=C(CCCN1CCOC1=O)Nc1cnn(-c2ccccc2Cl)c1 | 33.8% |
| CCC(=O)NC1CCCN(C(=O)c2ccc(OCC3CC3)nc2)C1 (stereo not given) | 78.8% |
| Cc1cccc(CN2C[C@@H]3COC[C@]3(CNC(=O)c3ccno3)C2)n1 | -30% |
| c1cc(CN2C[C@H](OCC3CCOCC3)[C@H]3COC[C@H]32)cs1 | 9.65% |
| CCn1cc(-c2cc(-c3cc(CC(=O)O)cs3)nc(N)c2C#N)c(C)n1 | 37.6% |
| O=C(CCN1CCCC(CC2CC2)(C(=O)O)C1)NC1CCCC1 (stereo not given) | 60.7% |
| CCC(C(=O)NC1CCCCC1)n1ccc2ncccc2c1=O (stereo not given) | -4.12% |
| Cc1cc(C)c(CNC(=O)NCC(O)c2ccc(Cl)cc2)c(=O)[nH]1 (stereo not given) | 29.2% |
| Cc1nc(COCc2nc3c(o2)CN(C(=O)c2ccc[nH]2)C3)cs1 | -13.9% |
| COc1ccc(OC)c(CNCc2c(C)nc3sc(C)cn23)c1 | 10.8% |
| Cc1c(Cl)c(C(=O)NC(C)CN2CCOCC2)nn1C (stereo not given) | 54.9% |

| SMILES | INHIBITION |
| --- | --- |
| Cc1cc(C)n(C2CCCN(C(=O)c3ccc(F)c(F)c3)C2)n1 (stereo not given) | 18.7% |
| CN1CCC(Nc2ccc(F)cc2OCC(F)(F)F)C1=O (stereo not given) | -0.378% |
| Cc1ccc(CS(=O)(=O)CC(=O)NCCCOC(C)C)cc1 | 15.6% |
| CS(=O)(=O)NCc1nnc2n1CCN(Cc1ccccn1)C2 | 36.9% |
| Cc1sc(NC(=O)CN(C)CCOc2cccc(F)c2)c(C)c1C | 9.14% |
| CCc1nnc(CNC(=O)CCC2CCCCN2C)s1 (stereo not given) | 6.72% |
| CS(=O)(=O)Cc1nc(CN2CCc3ccccc3CC2)cs1 | 56.5% |
| CC(C)c1ncc(CN2CCC(c3n[nH]cc3C(=O)N(C)C)C2)cn1 (stereo not given) | 10.9% |
| Cc1oncc1C(=O)N1C[C@H](OCc2ccccn2)[C@H]2OCCC[C@H]21 | 15.4% |
| Cc1cccc(CN2CCC3(CCCN(C(=O)NC4CC4)C3)C2=O)n1 (stereo not given) | 0% |
| Cc1nc2cc(=O)[nH]n2c(C)c1CC(=O)Nc1cnn(C)c1 | 15% |
| COc1cccc(C(=O)N(C)C(C)c2c(C)n[nH]c2C)c1OC (stereo not given) | 12.6% |
| CC(C(=O)N1CCC(Cc2ccc(F)cc2)CC1)n1ccnc1 (stereo not given) | 32.8% |
| Cc1cc2n(n1)CC(CNCc1ccccc1-n1cccn1)CN2 (stereo not given) | -18.605% |
| O=C(c1ccccc1F)N(CCCO)S(=O)(=O)c1cccs1 | 37.7% |
| COc1cc(OC)cc(C(=O)Nc2ncnc3c2CCC3)c1 | 52.4% |
| Cc1ccc(C(=O)N2C[C@H](OCC3CCOCC3)[C@H]3OCCC[C@H]32)o1 | -33.9% |
| CCC(CC(=O)Nc1ccc2c(c1)CC(=O)N2)c1ccccc1 (stereo not given) | 49.1% |
| CCn1ncc(CN(C)C(=O)c2cc(C(F)(F)F)n(C)n2)c1C | 1.86% |
| COc1ccc2c(c1)CC(NCc1cccc(OCC(N)=O)c1)CC2 (stereo not given) | 43.4% |
| CN(Cc1nnc(C2CC2)n1C)C1CCN(Cc2ccccc2F)C1 (stereo not given) | -3.19% |
| O=C(c1cccnc1Oc1ccc(Cl)cc1)N1CC[C@@H](O)C1 | 11.5% |
| Cc1c(CN2CC[C@@H](N3CCC(O)CC3)[C@H](O)C2)[nH]c2ccc(F)cc12 | 66.9% |
| COCCNC(=O)c1cc(-c2cc[nH]n2)n2ccccc12 | -22.5% |
